Holding throughout (experiment): DAPPL (digital affinity profiling via proximity ligation, sequencing); 10 mM Tris-HCl pH 7.5, 50 mM NaCl, 1 mM DTT, 4% glycerol, room temperature, 30 min; GST-TFs on glutathione beads, 16-mer random dsDNA library, 0.1% formaldehyde crosslink after washing; high values mean tight binding
In one assay the target is T1, FLI1 (Homo sapiens, UniProt Q01543 1-452).
T1 sequence: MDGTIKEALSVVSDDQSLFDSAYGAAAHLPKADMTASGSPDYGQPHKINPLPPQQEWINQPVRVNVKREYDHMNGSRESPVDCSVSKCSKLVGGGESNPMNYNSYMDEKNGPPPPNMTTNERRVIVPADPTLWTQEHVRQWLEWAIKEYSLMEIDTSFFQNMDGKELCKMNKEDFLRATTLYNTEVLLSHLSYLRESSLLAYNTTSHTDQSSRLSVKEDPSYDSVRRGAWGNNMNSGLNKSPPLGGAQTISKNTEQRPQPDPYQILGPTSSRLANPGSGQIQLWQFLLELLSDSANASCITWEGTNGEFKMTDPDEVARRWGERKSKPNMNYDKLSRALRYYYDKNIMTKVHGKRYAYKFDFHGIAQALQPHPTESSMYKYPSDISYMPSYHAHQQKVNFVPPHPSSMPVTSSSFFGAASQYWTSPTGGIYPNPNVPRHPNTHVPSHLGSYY
To be noted: protein: recombinant; tags: N-terminal GST; dsDNA, one strand shown. An outline of the steps: (§1)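 Beads coated with glutathione captured GST-fused human transcription factors that had been expressed in yeast, and the factors were then given DNA barcodes and pooled with a tag-only sample. The pools were incubated with 200 nmole of a random double-stranded 16-mer DNA library in Tris/NaCl/DTT/glycerol buffer for 30 min at room temperature, washed, crosslinked with 0.1% formaldehyde and proximity-ligated with BsaI/T4 ligase at 37 °C for 1 h. PCR amplification and Illumina NextSeq500 sequencing came last. Binding signal is each hexamer's read frequency for a factor divided by its frequency for the tag-only sample.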

A further assay has as its target T2, ELK1 (Homo sapiens, UniProt P19419 1-428).
T2 sequence: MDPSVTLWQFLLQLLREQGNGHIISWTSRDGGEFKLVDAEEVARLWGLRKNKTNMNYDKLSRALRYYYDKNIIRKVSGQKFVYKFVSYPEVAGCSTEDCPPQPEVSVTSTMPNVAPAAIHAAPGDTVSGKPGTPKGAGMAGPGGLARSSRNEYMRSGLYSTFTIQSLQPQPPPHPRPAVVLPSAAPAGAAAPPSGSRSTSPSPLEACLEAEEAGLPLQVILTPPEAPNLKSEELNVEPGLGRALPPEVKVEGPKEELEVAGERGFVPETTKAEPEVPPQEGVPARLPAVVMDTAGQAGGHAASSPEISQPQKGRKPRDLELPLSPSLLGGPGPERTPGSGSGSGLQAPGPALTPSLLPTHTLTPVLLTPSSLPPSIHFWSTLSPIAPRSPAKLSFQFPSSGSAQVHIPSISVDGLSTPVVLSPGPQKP
To be noted: protein: recombinant; tags: N-terminal GST; dsDNA, one strand shown. An outline of the steps: as §1

A further assay concerns the target T3, GABPA (Homo sapiens, UniProt Q06546 1-454).
T3 sequence: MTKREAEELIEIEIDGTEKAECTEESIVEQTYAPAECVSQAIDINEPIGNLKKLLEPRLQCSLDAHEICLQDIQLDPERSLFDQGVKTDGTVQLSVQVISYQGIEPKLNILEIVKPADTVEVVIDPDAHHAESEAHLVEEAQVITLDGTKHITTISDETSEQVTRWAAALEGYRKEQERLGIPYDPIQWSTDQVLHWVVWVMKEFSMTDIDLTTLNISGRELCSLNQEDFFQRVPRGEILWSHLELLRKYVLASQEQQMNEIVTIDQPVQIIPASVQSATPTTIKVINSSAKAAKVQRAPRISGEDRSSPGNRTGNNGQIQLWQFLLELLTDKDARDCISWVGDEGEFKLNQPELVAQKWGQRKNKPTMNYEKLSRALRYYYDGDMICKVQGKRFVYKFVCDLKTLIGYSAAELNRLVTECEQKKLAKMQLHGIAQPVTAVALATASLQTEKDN
The following applies: protein: recombinant; tags: N-terminal GST; dsDNA, one strand shown. The essentials:
as §1

Another assay concerns the target T4, ERG (Homo sapiens, UniProt P11308 1-479).
T4 sequence: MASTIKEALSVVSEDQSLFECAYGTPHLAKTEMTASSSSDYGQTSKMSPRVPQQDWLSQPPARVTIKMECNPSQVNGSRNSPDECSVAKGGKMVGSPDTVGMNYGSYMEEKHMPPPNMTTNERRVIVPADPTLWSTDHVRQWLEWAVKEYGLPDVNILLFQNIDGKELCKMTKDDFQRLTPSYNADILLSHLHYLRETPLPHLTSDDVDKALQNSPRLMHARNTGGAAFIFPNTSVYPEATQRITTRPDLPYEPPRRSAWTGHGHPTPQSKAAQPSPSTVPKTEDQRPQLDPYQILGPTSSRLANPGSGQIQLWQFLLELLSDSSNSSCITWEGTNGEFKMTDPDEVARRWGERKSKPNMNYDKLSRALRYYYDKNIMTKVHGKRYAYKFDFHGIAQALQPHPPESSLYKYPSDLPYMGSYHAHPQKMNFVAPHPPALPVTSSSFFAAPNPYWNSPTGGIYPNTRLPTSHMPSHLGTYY
To be noted: protein: recombinant; tags: N-terminal GST; dsDNA, one strand shown. An outline of the steps:
as §1

A further assay has as its target ELF1 (Homo sapiens, UniProt P32519 1-619). The following applies: protein: recombinant; tags: N-terminal GST; dsDNA, one strand shown. The essentials: as §1
The target of the next assay is T5, EHF (Homo sapiens, UniProt Q9NZC4 1-300).
T5 sequence: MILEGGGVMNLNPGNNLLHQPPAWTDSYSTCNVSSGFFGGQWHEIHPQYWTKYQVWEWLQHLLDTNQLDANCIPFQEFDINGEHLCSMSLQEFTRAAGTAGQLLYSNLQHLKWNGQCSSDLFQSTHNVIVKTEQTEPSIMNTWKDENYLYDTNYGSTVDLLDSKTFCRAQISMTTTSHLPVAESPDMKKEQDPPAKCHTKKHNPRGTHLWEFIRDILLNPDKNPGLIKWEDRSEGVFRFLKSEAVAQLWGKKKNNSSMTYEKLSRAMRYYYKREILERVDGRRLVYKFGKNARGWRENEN
To be noted: protein: recombinant; tags: N-terminal GST; dsDNA, one strand shown. The essentials:
as §1

Another assay addresses SPI1 (Homo sapiens, UniProt P17947 1-270). The following applies: protein: recombinant; tags: N-terminal GST; dsDNA, one strand shown. An outline of the steps: as §1
The target of the next assay is SPIB (Homo sapiens, UniProt Q01892 1-262). To be noted: protein: recombinant; tags: N-terminal GST; dsDNA, one strand shown. The essentials:
as §1

The target in the next assay is T6, ELK3 (Homo sapiens, UniProt P41970 1-407).
T6 sequence: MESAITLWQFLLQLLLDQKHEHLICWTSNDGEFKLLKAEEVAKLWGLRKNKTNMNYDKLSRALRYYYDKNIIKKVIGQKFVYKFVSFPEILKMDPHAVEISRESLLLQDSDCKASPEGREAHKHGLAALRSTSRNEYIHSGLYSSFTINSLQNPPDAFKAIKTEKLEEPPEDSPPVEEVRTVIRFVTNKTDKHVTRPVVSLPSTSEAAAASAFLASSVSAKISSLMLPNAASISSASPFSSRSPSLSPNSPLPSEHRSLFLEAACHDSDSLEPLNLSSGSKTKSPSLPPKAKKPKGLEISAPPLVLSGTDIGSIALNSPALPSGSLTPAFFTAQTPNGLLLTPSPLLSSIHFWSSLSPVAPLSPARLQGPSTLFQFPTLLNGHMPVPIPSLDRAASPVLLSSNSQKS
The following applies: protein: recombinant; tags: N-terminal GST; dsDNA, one strand shown. The essentials:
as §1

The target in the next assay is T7, FEV (Homo sapiens, UniProt Q99581 1-238).
T7 sequence: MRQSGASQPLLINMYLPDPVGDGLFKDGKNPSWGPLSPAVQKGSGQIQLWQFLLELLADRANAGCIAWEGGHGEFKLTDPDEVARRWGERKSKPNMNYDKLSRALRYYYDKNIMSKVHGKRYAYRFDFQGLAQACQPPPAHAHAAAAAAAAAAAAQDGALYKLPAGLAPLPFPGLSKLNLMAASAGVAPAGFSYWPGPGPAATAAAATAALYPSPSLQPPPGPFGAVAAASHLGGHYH
To be noted: protein: recombinant; tags: N-terminal GST; dsDNA, one strand shown. The essentials:
as §1

For the next assay, the target named is ETV5 (Homo sapiens, UniProt P41161 1-510). To be noted: protein: recombinant; tags: N-terminal GST; dsDNA, one strand shown. An outline of the steps:
as §1

The next assay addresses HSF1 (Homo sapiens, UniProt Q00613 1-529). The following applies: protein: recombinant; tags: N-terminal GST; chain copies: 3; dsDNA, one strand shown. An outline of the steps:
as §1

The next assay concerns the target T8, SPIC (Homo sapiens, UniProt Q8N5J4 1-248).
T8 sequence: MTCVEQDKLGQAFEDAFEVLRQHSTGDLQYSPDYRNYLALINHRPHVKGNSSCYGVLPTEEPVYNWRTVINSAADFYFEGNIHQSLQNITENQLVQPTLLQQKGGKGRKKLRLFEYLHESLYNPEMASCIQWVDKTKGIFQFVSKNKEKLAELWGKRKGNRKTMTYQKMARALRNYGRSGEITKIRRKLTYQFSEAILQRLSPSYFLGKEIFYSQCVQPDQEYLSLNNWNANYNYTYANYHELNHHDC
To be noted: protein: recombinant; tags: N-terminal GST; dsDNA, one strand shown. An outline of the steps: as §1

In the next assay the target is ELF4 (Homo sapiens, UniProt Q99607 1-663). The following applies: protein: recombinant; tags: N-terminal GST; dsDNA, one strand shown. The essentials:
as §1

For a further assay, the target named is T9, ELK4 (Homo sapiens, UniProt P28324-2 1-405).
T9 sequence: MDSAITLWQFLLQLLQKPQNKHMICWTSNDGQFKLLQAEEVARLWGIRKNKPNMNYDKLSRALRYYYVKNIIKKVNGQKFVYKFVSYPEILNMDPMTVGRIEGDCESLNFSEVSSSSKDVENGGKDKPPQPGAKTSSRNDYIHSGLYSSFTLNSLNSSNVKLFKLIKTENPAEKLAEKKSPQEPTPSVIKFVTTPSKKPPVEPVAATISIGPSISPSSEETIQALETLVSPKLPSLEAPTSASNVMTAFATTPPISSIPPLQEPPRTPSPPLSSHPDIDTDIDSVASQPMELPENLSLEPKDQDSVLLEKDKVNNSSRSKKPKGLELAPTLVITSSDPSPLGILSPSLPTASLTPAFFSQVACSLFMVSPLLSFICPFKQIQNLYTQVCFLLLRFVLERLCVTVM
To be noted: protein: recombinant; tags: N-terminal GST; dsDNA, one strand shown. The essentials: as §1

Another assay has as its target T10, ETV2 (Homo sapiens, UniProt O00321 1-342).
T10 sequence: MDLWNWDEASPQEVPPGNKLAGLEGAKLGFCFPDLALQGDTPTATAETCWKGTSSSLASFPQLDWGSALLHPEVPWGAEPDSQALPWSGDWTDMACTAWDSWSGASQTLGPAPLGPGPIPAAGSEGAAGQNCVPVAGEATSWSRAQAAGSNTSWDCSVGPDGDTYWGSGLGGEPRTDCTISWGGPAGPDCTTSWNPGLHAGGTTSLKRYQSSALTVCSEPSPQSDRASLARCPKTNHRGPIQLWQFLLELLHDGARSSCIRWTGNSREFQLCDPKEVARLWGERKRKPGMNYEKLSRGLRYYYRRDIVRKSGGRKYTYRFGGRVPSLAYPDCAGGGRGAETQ
To be noted: protein: recombinant; tags: N-terminal GST; dsDNA, one strand shown. An outline of the steps: as §1

A further assay concerns the target T11, ELF3 (Homo sapiens, UniProt P78545 1-371).
T11 sequence: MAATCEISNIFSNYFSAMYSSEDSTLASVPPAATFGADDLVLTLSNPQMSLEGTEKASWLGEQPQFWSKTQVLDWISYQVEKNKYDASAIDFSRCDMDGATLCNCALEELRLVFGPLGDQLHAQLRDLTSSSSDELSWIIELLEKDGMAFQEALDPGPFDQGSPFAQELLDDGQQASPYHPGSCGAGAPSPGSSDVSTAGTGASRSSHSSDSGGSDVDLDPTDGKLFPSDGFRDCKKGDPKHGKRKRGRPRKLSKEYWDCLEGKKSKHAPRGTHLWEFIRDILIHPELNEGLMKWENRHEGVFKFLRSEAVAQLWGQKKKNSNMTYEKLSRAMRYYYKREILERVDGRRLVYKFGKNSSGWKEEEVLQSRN
To be noted: protein: recombinant; tags: N-terminal GST; dsDNA, one strand shown. The essentials: as §1

The target of a further assay is CRX (Homo sapiens, UniProt O43186 1-299). To be noted: protein: recombinant; tags: N-terminal GST; dsDNA, one strand shown. An outline of the steps:
as §1

The target of a further assay is ETV1 (Homo sapiens, UniProt P50549 1-477). To be noted: protein: recombinant; tags: N-terminal GST; dsDNA, one strand shown. The essentials: as §1
Sequence of ETV1 (P50549 whole entry): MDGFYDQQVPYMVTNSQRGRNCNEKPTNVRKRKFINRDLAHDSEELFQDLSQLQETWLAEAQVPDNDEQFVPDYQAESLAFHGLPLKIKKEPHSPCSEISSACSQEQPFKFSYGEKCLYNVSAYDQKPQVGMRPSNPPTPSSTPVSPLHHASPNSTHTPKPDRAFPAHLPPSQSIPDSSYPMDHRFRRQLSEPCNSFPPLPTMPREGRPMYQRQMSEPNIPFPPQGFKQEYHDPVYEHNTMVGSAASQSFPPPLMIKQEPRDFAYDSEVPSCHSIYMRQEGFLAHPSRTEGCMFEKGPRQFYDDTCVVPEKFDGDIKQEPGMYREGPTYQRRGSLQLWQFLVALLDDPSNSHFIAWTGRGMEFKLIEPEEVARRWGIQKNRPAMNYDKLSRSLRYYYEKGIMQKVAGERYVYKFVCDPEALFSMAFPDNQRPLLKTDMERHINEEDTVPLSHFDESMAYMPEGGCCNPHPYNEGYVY

The values that follow come from paper PMC7862700, “An all-to-all approach to the identification of sequence-specific readers for epigenetic DNA modifications on cytosine”.

Sequence of SPIB (Q01892 whole entry): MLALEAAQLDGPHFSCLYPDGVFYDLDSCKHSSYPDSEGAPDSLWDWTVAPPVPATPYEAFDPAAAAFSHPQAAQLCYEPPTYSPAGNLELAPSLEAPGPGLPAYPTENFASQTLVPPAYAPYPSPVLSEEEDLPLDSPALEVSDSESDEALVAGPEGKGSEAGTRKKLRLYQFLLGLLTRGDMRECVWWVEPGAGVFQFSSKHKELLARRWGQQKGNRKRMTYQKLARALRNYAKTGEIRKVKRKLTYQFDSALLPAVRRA
Sequence of HSF1 (Q00613 whole entry): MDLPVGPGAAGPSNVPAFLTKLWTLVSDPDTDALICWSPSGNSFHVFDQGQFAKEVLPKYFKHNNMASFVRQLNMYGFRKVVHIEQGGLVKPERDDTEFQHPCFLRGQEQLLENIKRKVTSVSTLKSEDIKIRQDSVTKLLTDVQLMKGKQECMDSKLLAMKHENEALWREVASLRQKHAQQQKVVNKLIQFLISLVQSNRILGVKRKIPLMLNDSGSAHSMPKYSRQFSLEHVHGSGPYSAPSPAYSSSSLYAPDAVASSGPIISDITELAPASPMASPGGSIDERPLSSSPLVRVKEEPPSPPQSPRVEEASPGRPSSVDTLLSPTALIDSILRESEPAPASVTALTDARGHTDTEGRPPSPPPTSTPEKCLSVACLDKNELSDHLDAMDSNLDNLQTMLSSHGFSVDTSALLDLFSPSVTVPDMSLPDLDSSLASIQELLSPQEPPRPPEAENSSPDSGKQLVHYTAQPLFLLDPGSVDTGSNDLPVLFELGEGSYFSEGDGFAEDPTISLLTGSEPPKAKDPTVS
Sequence of ETV5 (P41161 whole entry): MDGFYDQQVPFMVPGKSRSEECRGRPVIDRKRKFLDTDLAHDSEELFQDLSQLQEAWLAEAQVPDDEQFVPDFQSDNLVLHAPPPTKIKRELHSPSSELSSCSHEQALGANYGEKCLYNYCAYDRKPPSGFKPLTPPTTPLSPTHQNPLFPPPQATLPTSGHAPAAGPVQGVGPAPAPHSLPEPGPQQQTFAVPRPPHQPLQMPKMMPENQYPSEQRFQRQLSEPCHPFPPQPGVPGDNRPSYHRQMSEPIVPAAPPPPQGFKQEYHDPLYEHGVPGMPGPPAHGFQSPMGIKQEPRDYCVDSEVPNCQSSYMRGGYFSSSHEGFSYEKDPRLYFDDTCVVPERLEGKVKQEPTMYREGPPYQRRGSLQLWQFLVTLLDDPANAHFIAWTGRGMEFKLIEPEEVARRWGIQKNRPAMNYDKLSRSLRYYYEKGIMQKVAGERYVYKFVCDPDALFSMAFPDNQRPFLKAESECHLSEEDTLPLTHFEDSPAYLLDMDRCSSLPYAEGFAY
Sequence of ELF4 (Q99607 whole entry): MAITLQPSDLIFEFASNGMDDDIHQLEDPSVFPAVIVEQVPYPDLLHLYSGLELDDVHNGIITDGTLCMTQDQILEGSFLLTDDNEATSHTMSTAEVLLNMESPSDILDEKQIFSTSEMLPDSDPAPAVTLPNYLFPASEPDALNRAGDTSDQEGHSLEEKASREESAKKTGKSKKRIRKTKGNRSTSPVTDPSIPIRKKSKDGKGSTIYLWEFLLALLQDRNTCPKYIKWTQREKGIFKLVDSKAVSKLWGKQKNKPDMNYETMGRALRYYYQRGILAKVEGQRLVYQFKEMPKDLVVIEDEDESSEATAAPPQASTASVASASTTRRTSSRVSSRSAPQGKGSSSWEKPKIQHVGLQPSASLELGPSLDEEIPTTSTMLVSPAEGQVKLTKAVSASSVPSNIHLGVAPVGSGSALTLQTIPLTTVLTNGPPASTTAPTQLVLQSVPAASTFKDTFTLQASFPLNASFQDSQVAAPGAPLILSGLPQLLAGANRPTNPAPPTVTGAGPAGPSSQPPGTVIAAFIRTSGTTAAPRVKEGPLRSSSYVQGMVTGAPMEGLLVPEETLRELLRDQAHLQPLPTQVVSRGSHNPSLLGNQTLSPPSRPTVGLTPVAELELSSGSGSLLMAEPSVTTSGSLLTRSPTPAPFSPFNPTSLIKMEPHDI
Sequence of ELF1 (P32519 whole entry): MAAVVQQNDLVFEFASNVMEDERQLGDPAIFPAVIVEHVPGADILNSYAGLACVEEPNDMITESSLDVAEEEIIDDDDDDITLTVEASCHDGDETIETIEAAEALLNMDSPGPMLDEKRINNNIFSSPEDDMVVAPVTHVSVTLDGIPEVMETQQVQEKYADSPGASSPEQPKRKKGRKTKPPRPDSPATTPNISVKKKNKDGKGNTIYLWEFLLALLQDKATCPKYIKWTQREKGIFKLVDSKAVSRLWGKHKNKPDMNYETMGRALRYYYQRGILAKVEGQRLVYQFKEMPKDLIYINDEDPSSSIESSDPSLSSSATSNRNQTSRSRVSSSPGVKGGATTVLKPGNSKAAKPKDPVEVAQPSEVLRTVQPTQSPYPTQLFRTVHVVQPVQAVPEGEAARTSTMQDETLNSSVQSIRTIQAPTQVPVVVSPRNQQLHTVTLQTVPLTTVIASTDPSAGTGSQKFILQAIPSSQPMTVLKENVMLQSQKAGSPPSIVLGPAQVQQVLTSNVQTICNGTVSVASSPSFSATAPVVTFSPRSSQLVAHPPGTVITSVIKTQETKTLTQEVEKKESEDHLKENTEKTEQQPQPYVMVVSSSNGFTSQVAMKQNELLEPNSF
Sequence of CRX (O43186 whole entry): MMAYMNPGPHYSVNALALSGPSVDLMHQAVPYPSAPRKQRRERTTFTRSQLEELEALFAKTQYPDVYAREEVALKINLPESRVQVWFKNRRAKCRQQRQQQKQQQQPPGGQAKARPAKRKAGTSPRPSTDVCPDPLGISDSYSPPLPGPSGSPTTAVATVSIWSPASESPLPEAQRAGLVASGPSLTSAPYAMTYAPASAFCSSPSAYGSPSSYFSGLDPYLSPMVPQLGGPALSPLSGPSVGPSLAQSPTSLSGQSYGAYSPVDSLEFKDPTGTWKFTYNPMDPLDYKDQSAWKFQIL

In the case of TTCGCA, the binding signal with FLI1 is 1.23 fold enrichment (6-mer frequency, TF over GST control); with ELK1, 1.36 fold enrichment (6-mer frequency, TF over GST control); with GABPA, 1.33 fold enrichment (6-mer frequency, TF over GST control); with ERG, 1.29 fold enrichment (6-mer frequency, TF over GST control); with ELF1, 1.27 fold enrichment (6-mer frequency, TF over GST control); in the assay with EHF, 1.34 fold enrichment (6-mer frequency, TF over GST control). Further, the binding signal was 1.32 fold enrichment (6-mer frequency, TF over GST control) in the assay with SPI1; 1.46 fold enrichment (6-mer frequency, TF over GST control) with SPIB; 1.25 fold enrichment (6-mer frequency, TF over GST control) with ELK3; 1.4 fold enrichment (6-mer frequency, TF over GST control) with FEV; 1.15 fold enrichment (6-mer frequency, TF over GST control) in the assay with ETV5; 1.31 fold enrichment (6-mer frequency, TF over GST control) with HSF1. Also, the binding signal in the assay with SPIC was 1.32 fold enrichment (6-mer frequency, TF over GST control); with ELF4, 1.26 fold enrichment (6-mer frequency, TF over GST control); with ELK4, 1.2 fold enrichment (6-mer frequency, TF over GST control); in the assay with ETV2 it was 1.34 fold enrichment (6-mer frequency, TF over GST control); with ELF3, 1.11 fold enrichment (6-mer frequency, TF over GST control); with CRX it was 1.28 fold enrichment (6-mer frequency, TF over GST control). Moreover, the binding signal with ETV1 was 1.32 fold enrichment (6-mer frequency, TF over GST control).
